SMILES strings stand for the structures. In all, about 47,000 compounds went through this assay and about 510 (1.1%) were called active. The sample holds actives, similar compounds and a random draw of the others, so the mix is not that of the screen. A number with no mark means an inactive call. Cut-off read from the data, not from the text of the source: active = inhibition above about 30%; inactive = the rest.

The experiment deals with Ubiquitin carboxyl-terminal hydrolase 10 (Homo sapiens) (UniProt Q14694). Briefly: inhibitors of human USP10 deubiquitinase (AID 1645856). The conditions noted are these: purified USP10, Ub-rhodamine fluorescence, 60 min; at 20 µM; active compounds read high.
Ubiquitin carboxyl-terminal hydrolase 10 (Homo sapiens), sequence (Q14694 whole entry, looked up): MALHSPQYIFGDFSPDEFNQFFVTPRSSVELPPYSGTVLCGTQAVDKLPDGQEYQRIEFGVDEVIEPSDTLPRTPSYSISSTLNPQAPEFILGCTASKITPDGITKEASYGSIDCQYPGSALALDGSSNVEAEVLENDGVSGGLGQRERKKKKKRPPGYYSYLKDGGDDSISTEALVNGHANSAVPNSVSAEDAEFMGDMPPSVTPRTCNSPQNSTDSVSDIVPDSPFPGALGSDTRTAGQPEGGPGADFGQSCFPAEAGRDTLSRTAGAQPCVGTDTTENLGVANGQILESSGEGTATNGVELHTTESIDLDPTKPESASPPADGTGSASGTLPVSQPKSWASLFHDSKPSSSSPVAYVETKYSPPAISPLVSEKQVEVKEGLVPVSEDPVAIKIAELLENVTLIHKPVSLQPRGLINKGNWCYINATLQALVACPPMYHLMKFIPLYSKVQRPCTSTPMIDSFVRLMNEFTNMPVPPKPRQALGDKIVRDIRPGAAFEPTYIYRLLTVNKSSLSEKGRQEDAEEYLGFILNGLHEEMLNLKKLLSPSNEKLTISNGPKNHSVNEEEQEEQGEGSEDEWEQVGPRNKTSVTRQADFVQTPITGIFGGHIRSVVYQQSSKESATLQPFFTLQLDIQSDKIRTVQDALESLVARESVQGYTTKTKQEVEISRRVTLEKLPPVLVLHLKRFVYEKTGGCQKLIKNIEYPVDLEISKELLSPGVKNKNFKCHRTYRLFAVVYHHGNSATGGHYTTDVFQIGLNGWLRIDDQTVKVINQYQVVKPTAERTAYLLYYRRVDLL
Turning to `COc1ccc(C2CC(=O)c3cnc(NCC4CCCO4)nc3C2)cc1` (stereo not drawn), the inhibition is -0.196%.
In the case of `C=C1CCC2[C@](C)(CCC[C@]2(C)C(=O)OC)[C@H]1CCc1ccoc1CNCC(=O)O` (stereo partly drawn), the inhibition is 3.42%.
As to `COc1cc(Cl)c(NC(=O)c2cc(-c3ccccn3)n[nH]2)c(OC)c1`, the inhibition is 38% (active).
Consider `C=C1CCC2[C@](C)(CCC[C@]2(C)C(=O)OC)[C@H]1CCc1ccoc1/C=C/C(=O)O` (stereo partly drawn), for which the inhibition is 46.4% (active).
As for `CC(OC(=O)c1cn(-c2ccccc2)nc1-c1cccnc1)C(=O)Nc1cccc(S(=O)(=O)N(C)C)c1` (stereo not drawn), the inhibition is -8.1%.
For `O=C(Cn1cc(S(=O)(=O)N2CCOCC2)ccc1=O)Nc1ccc(F)c(F)c1`, the inhibition is 2.08%.
With `CNc1ccc(-c2noc([C@@H]3CCCN3C3CCN(C)CC3)n2)cn1`, the inhibition was -0.38%.
With `CCN(CC)C(=O)CC[C@H]1CNC(=O)[C@@H]2[C@@H](CCN2CC2CC2)N1C` the figure was -0.533%; with `COc1cccc(NC(=O)COC(=O)c2ccc(OC)c(S(=O)(=O)Nc3cc(Cl)c(OC)cc3OC)c2)c1`, 0.441%.
The same measure for `CN1c2ccccc2O[C@@H]2CC[C@@H](NC(=O)Cn3cccn3)[C@@H](O)[C@@H]21`: 0.781%; for `Cc1noc(C)c1COc1cccc(C(=O)NC(C)c2cc3ccccc3o2)c1` (stereo not drawn): -0.528%; for `CS(=O)(=O)N1Cc2ccccc2OC2(CCCNC2)C1` (stereo not drawn): -0.607%.
The same measure for `Cc1c(-c2nnc(-c3ccccn3)o2)nnn1-c1ccccc1Cl`: 1.56%; for `O=C(COC(=O)C(Cc1c[nH]c2ccccc12)NC(=O)c1ccccc1Cl)c1ccccc1F` (stereo not drawn): 6.57%; for `COc1ccc2[nH]c3c(N4CCN(C5CCCCC5)CC4)ncnc3c2c1`: 2.49%.
On to `Cc1noc(C)c1C1CCCN1C(=O)c1c(F)cccc1F` (stereo not drawn), for which the inhibition is 2.21%.
With `CCC(C(=O)NC1CCCC1)N(C(=O)Cn1nnc(-c2ccc(C)cc2)n1)c1cccc(O)c1` (stereo not drawn) the figure was 1.22%; with `CC(C)Cn1cnc2nc(CSc3ccccc3NC(=O)Nc3ccccc3)cc(=O)n21`, 2.5%; with `CNC(=O)N1C[C@H]2C[C@H](C(=O)Nc3ccc4c(c3)OCO4)[C@@H](C1)O2`, -1.52%.
Consider `CCOc1ccc2c(c1)c(=O)c(C(=O)c1ccccc1)cn2CC(=O)Nc1ccc(OC)cc1`, for which the inhibition is 59.7% (active).
With `Cc1nn(CCC(=O)Nc2ccc(C#N)cc2)c(C)c1S(=O)(=O)N1CCOCC1` the figure was 7.2%; with `Cc1ccccc1CNC(=O)Cn1c(=O)ccn(Cc2ccc(F)cc2)c1=O`, 0.832%.
With `Cc1ccc(S(=O)(=O)N2CCC(c3nc(C(=O)N(C)C)c(C)o3)CC2)cc1C` the figure was -0.0972%; with `CCc1nc2cc(N3CCC(C(=O)N4CCN(CC)CC4)CC3)cnc2nc1CC`, -3.73%.
With `Cc1c(-c2nn3c(-c4ccco4)nnc3s2)cccc1[N+](=O)[O-]` the figure was 50.9% (active); with `CC(C)CC(=O)Nc1ccc(-c2nc3ncccc3o2)cc1`, 1.25%; with `O=C1c2ccccc2C2c3[nH]c4ccccc4c3C(c3ccc(F)cc3)CN12` (stereo not drawn), -4.15%.
With `COc1cccc(NC(=O)c2nn(-c3ccc(F)cc3)c(OC)cc2=O)c1`, the inhibition was 0.262%.
As to `N#Cc1ccccc1OCC(=O)Nc1ccc(-c2cn3ccsc3n2)cc1`, the inhibition is -4.52%.
On to `O=C(NCCc1ccccc1)c1ccc2c(=O)nc3c(-c4ccccc4F)n[nH]n3c2c1`, for which the inhibition was 3.48%.
The same measure for `Cc1ccc2[nH]c(=O)c(CN(CC3COCCO3)C(=O)Nc3ccccc3C)cc2c1` (stereo not drawn): -0.00505%; for `C/C=C(\Cl)C1=CC(=O)[C@]23C[C@H]2[C@@]2(C)CO[C@@]1(O)[C@@]3(O)O2`: -13.4%.
The same measure for `Cc1cccc(-n2c3c(c(=O)[nH]c2=O)CN(Cc2ccco2)CN3)c1C`: -1.97%; for `Cc1cc(O)c(=O)cc2c1C[C@H]1CC(C)(C)/C=C/C[C@@]3(C)Oc4cc(=O)c(O)cc(C)c4C[C@@H]3C[C@H](O)[C@]1(C)O2`: 39.9% (active).
With `O=C(NCc1noc(C2CCCC2)n1)c1ccccc1` the figure was 3.21%.
For `O=C(c1ccccn1)N1CCC(c2nc3ccccc3cc2C(=O)N2CCCC2)CC1`, the inhibition was -0.709%.
With `CCc1cc(C2CCCN2C(=O)NCc2ccc(F)cc2)on1` (stereo not drawn) the figure was 0.108%; with `COc1cccc(O[C@@H]2C[C@@H](NC(=O)c3ncoc3C)[C@H](O)[C@H]2O)c1`, -1.35%; with `CCN1CCN(Cc2nc(-c3ccc(N4CCCCC4)nc3)no2)CC1`, 0.502%.
The same measure for `O=C(NC1CCCC1)c1cc(-c2cccnc2)n(-c2ccc(F)cc2)n1`: 1.77%; for `O=S1(=O)C=C(CSCCO)c2cc(Cl)ccc21`: -1.29%.
The same measure for `O=C(COC(=O)C1CCN(S(=O)(=O)c2c(Cl)cccc2Cl)CC1)Nc1ccc2c(c1)CCC2`: 6.62%; for `Cc1noc(-c2cccn(Cc3cc(F)ccc3F)c2=O)n1`: 1.28%; for `COc1ccc(Nc2cc(C(=O)N3CCC4(CC3)OCCO4)c3ccccc3n2)cc1`: -0.645%.
For the compound `COc1ccc(NC(=O)CC2C(=O)NCCN2C(=O)Nc2ccc(F)cc2)cc1` (stereo not drawn), the inhibition was -0.861%.
The same measure for `COc1ccc(NC(=O)CSc2cn(CC(=O)N3CCCC3)c3ccccc23)cc1`: 1.6%.
The same measure for `CNC(=O)C1CN(C(=O)c2ccccc2F)CC12CCCC2` (stereo not drawn): -0.0522%.
With `O=C(Nc1ccc(Cl)cc1F)c1cc(-c2ccccn2)n[nH]1` the figure was 10.2%; with `COc1ccc(C(=O)Cn2nc(C)cc2C)cc1`, -2.02%; with `O=C(COC(=O)c1ccc(F)cc1)NC1CCCc2ccccc21` (stereo not drawn), -2.88%.
For the compound `O=C(NCC1CCCCC1)C1CCN(C2=NS(=O)(=O)c3ccccc32)CC1`, the inhibition is -1.45%.
Consider `Cc1ccc(N2CC(c3nnc(NC(=O)CCCc4ccccc4)s3)CC2=O)cc1` (stereo not drawn), for which the inhibition was 8.86%.
With `O=C(Oc1ccc(Oc2ccccc2)cc1)c1ccc([N+](=O)[O-])cc1` the figure was 7.41%; with `O=C(NCc1ccco1)N1CCC2(CC1)Nc1ccccc1-n1cccc12`, 0.0863%; with `O=C(Cn1cccc(-c2nc(-c3ccccc3)no2)c1=O)Nc1ccccc1F`, -5.7%.
With `Cc1ccc(CC(=O)Nc2nnc(C3CC(=O)N(c4ccc(C)c(C)c4)C3)s2)cc1` (stereo not drawn) the figure was 15.3%; with `Cc1cc(C)cc(NC(=O)c2cc(CN3CCOCC3)on2)c1`, -1.83%.
With `Cc1ccc(C(=O)Nc2nc3c(s2)CCC3C(=O)NCc2ccncc2)cc1` (stereo not drawn), the inhibition is -7.71%.
The same measure for `Cc1cc(C(=O)N2CCCCC2c2nncn2CC2CC2)nn1C` (stereo not drawn): 1.03%; for `CN1CCC2(CN(c3ncccn3)CC23CCN(C(=O)Cc2ccccc2)CC3)C1=O` (stereo not drawn): -1.5%.
The same measure for `O=C(CN(Cc1ccccc1Cl)S(=O)(=O)c1ccccc1F)NC(c1ccccc1)c1ccccc1`: 6.49%; for `CC(c1ccncc1)n1nccc1NC(=O)c1cccnc1Sc1ccccc1` (stereo not drawn): -7.87%; for `O=C1NCCCn2cc(S(=O)(=O)NCc3ccc4c(c3)OCO4)cc21`: -0.173%.
Consider `N#Cc1ccccc1Cn1c(=O)n(CCCC(=O)NCc2ccc(F)cc2)c(=O)c2ccccc21`, for which the inhibition was 34% (active).
`O=C(Nc1ccccc1Br)c1ncoc1-c1cccs1`: the inhibition was 2.95%.
For `CCc1cccc(C)c1NC(=O)CSc1nc2c(c(=O)[nH]1)CCCC2`, the inhibition is 0.855%.
The same measure for `Cc1cc(-c2ccccc2C(=O)O)nc(C2CCCNC2)n1` (stereo not drawn): 1.65%; for `Cc1cccc(Nc2nc(N3CCOCC3)nc3c2cnn3C)c1`: -3.81%.
The same measure for `O=C(c1ncccn1)N1CCCCC1c1ncc(Cc2cccc(F)c2)o1` (stereo not drawn): 0.0694%; for `O=S(=O)(c1cc(-c2nnc(C3CC3)o2)co1)N1CCCCC1`: -3.39%.
Turning to `COc1cccc(CCN2CCOc3nc4c(C)cccc4cc3C2)c1OC`, the inhibition was 1.85%.
As to `CC(C)C(NS(=O)(=O)c1ccc(Cl)cc1)C(=O)OCC(=O)C12CC3CC(CC(C3)C1)C2` (stereo not drawn), the inhibition was 3.82%.
The same measure for `Nc1ccc(C(=O)OCC(=O)NC2CCCc3ccccc32)cc1[N+](=O)[O-]` (stereo not drawn): 31.8% (active); for `COc1ccc(CCNC(=O)CCCn2c(=O)c3ccccc3n(CC(=O)OCc3ccccc3)c2=O)cc1OC`: 12.7%; for `CCOC(=O)N1CCN(Cc2nc3ccc([N+](=O)[O-])cc3c(=O)n2-c2cccc(OC)c2)CC1`: -1.3%.
As to `CC(=O)Nc1sc2c(c1C(c1cccc(F)c1)N1CCN(CCO)CC1)CCCC2` (stereo not drawn), the inhibition is -5.42%.
For `Cc1ccc(NC(=O)Cc2sc(Nc3ccc(C)cc3)nc2O)cc1`, the inhibition was 25.6%.
With `CN(C)c1nccnc1C1CN(C(=O)c2cc(C(C)(C)C)[nH]n2)CCO1` (stereo not drawn) the figure was 4.78%.
With `COc1ccc(CC(=O)N2CCC3(C2)C(=O)N(C)c2ccccc23)cc1` (stereo not drawn) the figure was -4.15%; with `CCN1C(=O)[C@H]2CN(CCOC)C[C@H]2C12CCN(C(=O)Nc1ccccc1)CC2`, 0.649%.
With `CC1(C)Cc2c(c(-c3ccco3)nc3sc4c(SCCCc5ccccc5)ncnc4c23)CO1`, the inhibition was 58.4% (active).
Take `Cc1ccc(NC(=O)CCC(=O)N(c2ccccc2)c2ccccc2)cc1Cl`: the inhibition is 11.4%.
As for `CC(C)c1ccc(NC(=O)C[n+]2cc(-c3ccc(F)cc3)n3c2CCC3)cc1`, the inhibition is 0.686%.

Usually inhibition stands for the drop in the measured response relative to a control, in per cent.

Source of the values: PubChem BioAssay AID1645856 (Buhrlage Lab, Dana-Farber Cancer Institute and Novartis …, 2021).
